Data: PubChem BioAssay (NCATS)
Records with an inconclusive call do not appear. Calls of active or inactive are those of the source. The call rests on the fitted dose curve; in most records, active means well fitted inhibition curve with a large enough effect; inconclusive means small, poorly fitted or top-dose-only effect; inactive means flat fitted curve, though single readings scatter.

Tests used:
Test in all cases: qHTS profiling for inhibitors of Plasmodium falciparum proliferation (AID 504749); further: nearly all actives have a fitted effect of over 60% in size
Details in all cases: P. falciparum in erythrocytes, SYBR Green DNA, 72 h; series mostly up to 28.7 µM
HB3 = system: HB3
Method in brief: (§1)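 SYBR Green fluorescence (ex 485 nm, em 535 nm) reports parasite DNA after 72 h compound exposure of infected red cells at 0.3% parasitemia, 2.5% hematocrit; signal normalized to 0.29 uM artemisinin and vehicle wells.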

ICS = system: ICS
Method in brief: as §1

JCK = system: JCK
Method in brief: as §1

N140 = system: N140
Method in brief: as §1

P93_24 = system: P93_24
Method in brief: as §1

P94_40 = system: P94_40
Method in brief: as §1

PAD = system: PAD
Method in brief: as §1

PC15 = system: PC15
Method in brief: as §1

PC26 = system: PC26
Method in brief: as §1

PC49 = system: PC49
Method in brief: as §1

Measured: outcome

CCc1cccc2c3c([nH]c12)[C@@](CC)(CC(=O)O)OCC3
inactive: all assays above

CCOC(=O)C(CCc1ccccc1)NC(C)C(=O)N1Cc2ccccc2CC1C(=O)O (centres undefined)
not listed: P93_24
inactive: all other assays above
